Screening results as filed in PubChem.
SARS PLP yeast = qHTS of Yeast-based Assay for SARS-CoV PLP; S. cerevisiae expressing SARS-CoV PLpro, growth rescue; Potency, µM (titrated, usually from 32.9 µM), inactives show at the top dose activity, positive = growth rescue, most hits filed as activators; 330,000 compounds, 0.19% hits; note: 0% is about no effect; nearly all actives have a fitted effect of over 55% in size
NS1 function inh = qHTS Assay for Inhibitors of Influenza NS1 Protein Function | Potency, µM (series often up to 46.1 µM), for the others: top-dose activity, positive = more growth | 270,000 compounds, 0.4% hits; note: actives are rising curves; nearly all actives have a fitted effect of over 50% in size
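OD600 was taken as the measure of yeast growth restored by compound in an NS1-expressing S. cerevisiae strain. Cells had been washed out of glucose medium and diluted 1:100 into galactose -URA medium, pH 6.0.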
Pf growth 48h = Primary qHTS for delayed death inhibitors of the malarial parasite plastid, 48 hour incubation. P. falciparum luciferase growth in erythrocytes, 48 h. Potency, µM (doses to about 28.7 µM), inactives show top-dose activity change, negative = inhibition, usual class: inhibitors. 310,000 compounds, 5.9% hits; active = well fitted inhibition curve with a large enough effect; inconclusive = small, poorly fitted or top-dose-only effect, or another doubt; inactive = no such curve, though single readings can be large or run the other way; note: % is set by controls: 0 for no effect and ±100 for the full control effect
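Luminescence readout; reporter = integrated firefly luciferase in P. falciparum. RBC culture at 2% hematocrit, 0.1% parasitemia final, 37 C/5% CO2; decreased signal taken as growth inhibition.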
Pf growth 96h = Primary qHTS for delayed death inhibitors of the malarial parasite plastid, 96 hour incubation; P. falciparum luciferase reporter growth, 96 h; 320,000 compounds, 6.9% hits; Potency, µM (series often up to 28.7 µM), without a hit: top-dose activity change, negative = inhibition, actives largely listed as inhibitors; AID 504834, 2011; active = well fitted inhibition curve with a large enough effect; inconclusive = small, poorly fitted or top-dose-only effect, or another doubt; inactive = no such curve, though single readings can be large or run the other way; note: % is set by controls: 0 for no effect and ±100 for the full control effect
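Luminescence readout: decreased luciferase signal marks inhibited growth of reporter-expressing P. falciparum in infected red cells (2% hematocrit, 0.05% parasitemia final), exposed to compound two generations (96 h, 37 C, 5% CO2).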
RE007 growth inh = qHTS Assay for Inhibitors of the HIV-1 protein Vpr. Potency, µM (series often up to 92.2 µM), for the others: top-dose activity change, negative = less growth, hits mostly inhibitors. S. pombe RE007 Vpr strain, BacTiter-Glo ATP luminescence, 24 h. 360,000 compounds, 0.21% hits; active = well fitted falling curve with a large enough effect; inconclusive = small, poorly fitted or top-dose-only effect; inactive = no such curve, though single readings can be large or run the other way; note: % is set by controls: 0 for no effect and ±100 for the full control effect; nearly all actives have a fitted effect of over 50% in size
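Fission yeast RE007 carrying one integrated HIV-1 vpr copy, seeded at OD 0.01 in PMG+AL medium with 23 nL pinned compound. Grown 24 h at 30 degrees; viability read by BacTiter-Glo luminescence after 5 min.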
* = called active by the depositor; ? = inconclusive; nt = no result shown; [ ] = remark or other dose. Rows were chosen to be rich in hits. Some 9.5% of all compounds tested hit in one or more screens of this group. Unless noted, calls come from the whole dose curve. Potency is the fitted concentration of half-maximal effect.

SMILES	SARS PLP yeast	NS1 function inh	Pf growth 48h	Pf growth 96h	RE007 growth inh
Cc1cc(O)c(NC(=O)c2cc([N+](=O)[O-])ccc2Cl)cc1C	-3%	-5%	?	28%	-13%
COc1cc(CCC(=O)N2CCN(S(=O)(=O)c3ccc(C)cc3)CC2)cc(OC)c1OC	-6%	nt	5.2µM*	?	13%
O=C(Nc1ccc(N2CCCCC2)c(Cl)c1)c1ncn[nH]1	-27%	-9%	0.47µM*	-5%[5.75 µM]	37%
CC(=O)c1c(C)[nH]c(C(=O)NCCN2CCC(C)CC2)c1C	7%	-2%	-5%	12µM*	-9%
O=C(CCn1c(=S)oc2ccccc21)Nc1cc([N+](=O)[O-])ccc1F	0%	2%	8.3µM*	-4%	-1%
COc1cc(OC)c2c(C)cc(=O)oc2c1C(CCN1CCOCC1)c1ccc2c(c1)OCO2 (stereo not drawn)	0%	-4%	?	?	-1%
O=C(CCc1nc2ccccc2c(=O)[nH]1)Nc1ccc(F)cc1	-11%	13%	24%	21%	36%
O=[N+]([O-])c1ccc(C=NNc2ccccc2)cc1	nt	nt	nt	nt	89%
O=C(c1cc2ccccn2n1)N1CCN(c2cccc(C(F)(F)F)c2)CC1	-5%	-8%	5%	9.3µM*	7%
Cn1c(=O)c2c(nc3n2CC(COc2ccc(Cl)cc2)O3)n(C)c1=O (stereo not drawn)	3%	7%	-11%	?	3%
CCN(C[C@H]1N[C@@](C)(C(=O)OC)[C@H]2C(=O)N(Cc3ccccc3)C(=O)[C@@H]12)C(=O)c1ccc(C)cc1	-1%	nt	nt	nt	3%
CN1CCN(S(=O)(=O)c2ccc(C(F)(F)F)cc2)C(c2ccccc2)C1 (stereo not drawn)	-3%	nt	?	-26%	-4%
CCCn1c(SCC(=O)Nc2cc(C(=O)O)ccc2C)nc2sc3c(c2c1=O)CCC3	-8%	nt	2%	5%	-2%
COc1ccc(OC)c(NC(=O)c2cccc(NC(=O)c3ccco3)c2)c1	nt	nt	nt	nt	-1%
Cc1ccc(C)c(-n2nnnc2Sc2nnnn2-c2ccccc2)c1	-11%	-36%	nt	-4%	-13%
Oc1cccc2cccnc12	-39%	-19%	?	?	nt
C[C@@H]1CCCCO[C@@H](CN(C)S(=O)(=O)c2ccc(Cl)cc2)[C@@H](C)CN([C@H](C)CO)C(=O)c2cc(N(C)C)ccc2O1	nt	nt	nt	nt	-13%
COc1cc(C(=O)Oc2ccccc2/C=N/NC(=O)c2ccc(Cl)cc2Cl)cc(OC)c1OC	-3%	4%	6.6µM*	?	22%
Cc1cc(C)nc(NS(=O)(=O)c2ccc(NC(=O)Cc3ccccc3)cc2)n1	-3%	nt	-2%	13µM*	3%
CCCOc1ccccc1/C=C(\C#N)C(=O)Nc1cccnc1	1%	-6%	35%	63%	-14%
C#CCOCCOCCOCCNc1nc(N2CCN(C(=O)[C@H]([C@@H](C)CC)n3cc(CCCCN)nn3)CC2)nc(N2CCN(C(=O)[C@H](C)n3cc(CCCN=C(N)N)nn3)CC2)n1	-16%	nt	?	4%	7%
S=c1[nH]nc(COc2ccc3ccccc3c2)o1	-23%	-16%	45%	9.3µM*	0%
Cc1ccccc1NC(=S)NNC(=O)c1csc2c1CCC(C)C2 (stereo not drawn)	-5%	-14%	235%	nt	-23%
O=C1CSC(=S)N1c1cccc(O)c1	-11%	-78%	29%	31%	?
O=[N+]([O-])c1ccc(C[n+]2cccc3ccccc32)cc1	-5%	nt	10µM*	?	-2%
SMILES	SARS PLP yeast	NS1 function inh	Pf growth 48h	Pf growth 96h	RE007 growth inh
Cc1cc(=O)oc2c(C)c(OCC(=O)NCC3CCC(C(=O)O)CC3)ccc12 (stereo not drawn)	8%	0%	29%	4%	-2%
Cc1ccc(-n2nnnc2Sc2nc([N+](=O)[O-])nn2C)cc1	24%	3%	4.1µM*	20%	11%
O=C(Nc1ccc(Cl)cc1)c1cccc(S(=O)(=O)Nc2ccccn2)c1	-3%	7%	12%	13µM*	1%
Cc1cccc2c1N(CCCOc1ccc(C(C)(C)C)cc1)C(=O)C2=O	-11%	?	nt	9.3µM*	-2%
COc1ccc(Cn2c3nc4ccccc4nc3c3c(=O)n(Cc4ccco4)cnc32)cc1	-3%	8.9µM*	9.3µM*	1%	nt
C=C(C)COc1ccc(-c2n[nH]c(C)c2Oc2ccccc2OC)c(O)c1	-28%	-67%	5.2µM*	4.7µM*	2%
COC(=O)c1ccc(C23CC4(C2)[C@H](CN(Cc2cccnc2)[C@@H]4c2ccccc2)C3c2ccccc2)cc1 (stereo partly drawn)	-6%	-2%	7.4µM*	8.3µM*	6%
O=C(CSc1nncs1)Nc1nccs1	1%	nt	0%	15%	6%
COc1ccc(COC(=O)c2ccc(Br)c(S(=O)(=O)N3CCOCC3)c2)cc1F	-13%	nt	3.3µM*	?	-4%
CCOc1ccc(NC(=O)CN(c2cc(C)cc(C)c2)S(=O)(=O)c2c(C)noc2C)cc1	-5%	-6%	7%	?	9%
COC(=O)[C@@]1(Sc2ccc(C)cc2)CC(=O)N[C@@H]1c1ccc(Br)cc1	nt	nt	nt	nt	-17%
Cc1nc(-c2ccccn2)nc(N(C)c2ccccc2)c1Cl	-7%	-79%	1.7µM*	1.2µM*	-11%
CNCC[C@H](Oc1cccc2ccccc12)c1cccs1	-1%	nt	13µM*	6.7µM*	-10%[18.4 µM]
COC(=O)/C=C1/S/C(=N/NC(=O)c2ccc(OC)cc2)NC1=O	2%	-9%	5%	?	13%
Cc1csc2nc(O)c(C(=O)NCCC3=CCCCC3)c(=O)n12	0%	nt	10µM*	?	6%
O=C(NCC1CC1)c1ccc(Oc2cc(Cl)cc(Cl)c2)o1	-3%	-37%	12µM*	9.3µM*	11%
C/C=C(\C)C(=O)N1CC2(CC(c3cccc(NC(=O)CC(c4ccccc4)c4ccccc4)c3)=NO2)C[C@H]1C(N)=O (stereo partly drawn)	-3%	0%	?	8%	nt
CC1CCN(C(=O)CCl)CC1	?	-37%	5.2µM*	5.9µM*	-4%
NC(=O)CC(NC(=O)c1ccccc1)c1ccc(NCc2ccccc2)c([N+](=O)[O-])c1 (stereo not drawn)	0%	64%	?	9.3µM*	9%
Cc1ccc(S(=O)(=O)N(CC(=O)Nc2cccc(N(C)S(C)(=O)=O)c2)c2ccc(Cl)c(Cl)c2)cc1	-2%	?	13µM*	?	-13%
O=C(c1cc(-c2ccco2)nc2ccccc12)N1CCN(c2ccc(F)cc2)CC1	-39%	-50%	?	13µM*	-5%
C[C@@H]1CCC[C@H](C)N1Cc1nc(Cc2ccccc2Cl)no1	0%	2%	8%	21%	-18%
